Bioassay records from PubChem.
MCF10A rerep = induces DNA re-replication in MCF 10a normal breast cells. actives 2.9% (n = 350,000). MCF 10A DNA re-replication, Hoechst nuclear intensity, 48 h. Potency, µM (doses to about 46.1 µM), inactives show top-dose activity, positive = re-replication, usual class: activators; also: potency is read from the fitted curve at half-maximal effect; % of control where 0% means no effect; nearly all actives have a fitted effect of over 50% in size
ASM inhibitor = human S-ASM enzyme inhibition. P17405. placental ASM, HMU-PC fluorogenic substrate, 60 min. Potency, µM (doses to about 57.5 µM), inactives show top-dose activity change, negative = inhibition, actives largely listed as inhibitors. actives 0.006% (n = 340,000); also: potency is read from the fitted curve at half-maximal effect
Target sequence (P17405 47-631 limits assumed): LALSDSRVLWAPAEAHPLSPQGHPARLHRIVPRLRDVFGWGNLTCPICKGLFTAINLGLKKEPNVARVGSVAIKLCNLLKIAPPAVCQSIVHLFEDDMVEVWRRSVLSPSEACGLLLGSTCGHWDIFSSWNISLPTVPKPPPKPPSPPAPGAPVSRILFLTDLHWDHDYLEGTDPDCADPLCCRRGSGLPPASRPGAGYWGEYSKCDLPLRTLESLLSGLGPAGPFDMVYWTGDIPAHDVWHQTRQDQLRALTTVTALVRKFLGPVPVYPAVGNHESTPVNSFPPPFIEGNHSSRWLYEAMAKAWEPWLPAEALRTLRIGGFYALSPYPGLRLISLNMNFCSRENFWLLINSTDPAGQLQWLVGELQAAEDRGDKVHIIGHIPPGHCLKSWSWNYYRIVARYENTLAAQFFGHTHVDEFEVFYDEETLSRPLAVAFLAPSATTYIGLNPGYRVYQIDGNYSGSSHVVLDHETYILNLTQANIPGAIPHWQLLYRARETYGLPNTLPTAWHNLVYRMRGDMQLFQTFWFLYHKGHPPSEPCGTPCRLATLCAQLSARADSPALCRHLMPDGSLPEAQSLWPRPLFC
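Fluorescence read-out (Ex 386 nm, Em 447 nm) after stopping the reaction at pH 10. Enzyme: ASM from human placenta; substrate HMU-PC0, 9 uM final; 60 min, 37 °C. Compound preincubation 10 min, ambient temperature.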
SW480 rerep = induces DNA re-replication in SW480 colon adenocarcinoma cells; SW480 DNA re-replication, Hoechst DNA content imaging, 48 h; Potency, µM (titrated, usually from 46.1 µM), inactives show at the highest dose re-replication activation, most hits filed as activators; actives 1.8% (n = 340,000); AID 624297; also: potency is read from the fitted curve at half-maximal effect; % of control where 0% means no effect; nearly all actives have a fitted effect of over 55% in size
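First, 250 cells per well were seeded. Next, compound or vehicle (23 nL) was pinned in, plates sat 48 hr at 37 C. Finally Hoechst was added for 40 min before fluorescence scanning.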
KB-3-1 tox = kills parental KB-3-1 adenocarcinoma cells; KB-3-1 viability, CellTiter-Glo ATP luminescence, 72 h; Potency, µM (highest dose often 46.1 µM), usual class: cytotoxic; actives 1.4% (n = 400,000); also: potency is read from the fitted curve at half-maximal effect; % is scaled to controls: 0 for no effect and ±100 for the full control effect; nearly all actives have a fitted effect of over 60% in size
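Viability of parental KB-3-1 cells, measured by CellTiter-Glo luminescence, followed a 72 h incubation at 37 °C with pinned compounds in phenol-red-free DMEM containing 10% FBS.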
KB-V1 MDR tox = KB-V1 MDR subline cytotoxicity. KB-V1 MDR cells viability, CellTiter-Glo, 72 h. Potency, µM (highest dose often 46.1 µM), usual class: cytotoxic. actives 3.4% (n = 400,000). AID 1347076; also: potency is read from the fitted curve at half-maximal effect; % is scaled to controls: 0 for no effect and ±100 for the full control effect; nearly all actives have a fitted effect of over 60% in size
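KB-V1 cells (P-gp-expressing MDR subline of KB-3-1) in phenol-red-free DMEM with 10% FBS were exposed to library compounds over a concentration series for 72 h at 37 degrees C. Viability read by CellTiter-Glo luminescence; concentration-effect curves fitted after normalization.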
Giardia killer = kills Giardia lamblia. Giardia lamblia trophozoite viability. activity change, % at 7.66 µM, hits read low. actives 0.15% (n = 340,000). AID 540267; in the data active = activity change below about -80%; inconclusive = between about -30% and that limit;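 also: parasites exposed to compound for two days anaerobically before the ATP read; % is scaled to controls: 0 for no effect and ±100 for the full control effect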
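Giardia lamblia trophozoites (100 cells/well) were incubated with compounds for 48 h at 37 deg C under anaerobic conditions. Viability was read as ATP content by one-step luminescence after 15-30 min at room temperature.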
* hit, by the source's call; i = inactive; ? = inconclusive; nt = no result shown; ! = a repeat was not active; [ ] = remark or other dose. In the library only some 6.9% were active in any assay of this set; here they are far more common. Unless noted, calls follow the shape of the dose curve; as a rule, active = well fitted curve in the direction sought with a large enough effect; inconclusive = small, poorly fitted or top-dose-only effect, or another doubt; inactive = no such curve, though single readings can be large; an effect the other way counts as inactive or inconclusive.

SMILES	MCF10A rerep	ASM inhibitor	SW480 rerep	KB-3-1 tox	KB-V1 MDR tox	Giardia killer
Nc1c2c(nc3sc4c(c13)CCCCC4)CCCC2	?	3%	-2%	29µM*	?	22
COC(=O)[C@@]1(C)CC[C@]2(C)CC[C@@]3(C)C(=CC(=O)C4[C@@]5(C)CC[C@H](O)C(C)(C)[C@@H]5CC[C@]43C)[C@H]2C1 (stereo not given in full)	2%	-5%	-72%	i	?	14
O=C(Nc1ccccc1)C1=C[C@H](c2ccccc2)C[C@H](OCCCCO)O1	18µM*	-3%	1%	?	?	6
CCS(=O)(=O)C(C)(C)S(=O)(=O)CC	12%	nt	-1%	nt	nt	nt
CC1(C(=O)O)CCCC2(C)c3cc(O)ccc3CCC12 (stereo not given)	18µM*	-7%	-13%	i	i	5
C=CCn1c(O)c(C=NCCN2CCNCC2)c(=O)[nH]c1=O	0%	6%	-5%	i	i	2
CCCCCn1c(=O)c(C(=O)Nc2cccc(C)c2)c(O)c2ccccc21	3%	5%	-4%	?	i	12
C[N+]1(C)C2CC[C@H]1CC(OC(=O)[C@@H](CO)c1ccccc1)C2 (stereo not given in full)	9%	nt	?	nt	nt	nt
C=CCCC[C@@H]1OC(=O)CNC(=O)C([C@@H](C)CC)NC(=O)[C@@H]2CCCN2C(=O)C([C@@H](C)CC)OC(=O)[C@H](Cc2ccccc2)N(C)C(=O)[C@H](C(C)C)NC(=O)C1(C)C (stereo not given in full)	nt	nt	nt	?	i	nt
Cc1cc(C)c(N=Cc2c(O)[nH]c(=O)[nH]c2=O)c(C)c1	-1%	1%	-1%	6.5µM*	5.2µM*	?
CC([C@H](O)c1ccccc1)N(C)C (stereo not given in full)	-4%	nt	-6%	nt	nt	nt
O=C(CSC1c2ccccc2-c2ccccc21)N/N=C/c1ccc(C(=O)O)cc1	2%	5%	-3%	i	i	4
O=C(CCC1CCCC1)c1c(O)c2ccccc2oc1=O	18µM*	0%	-8%	?	i	2
COC(=O)c1cn(S(=O)(=O)c2ccccc2)c2ccccc12	26µM*	10%	?	i	i	-10
Cc1ccc2scc(N3CCN(C)CC3)c(=O)c2c1	nt	nt	nt	i	i	-3
Cn1cc([N+](=O)[O-])c(C(=O)Nc2ccc3c(C(F)(F)F)cc(=O)oc3c2)n1	?	-1%	12µM*	?	i	23
CN(C)/C=c1\sc2c(C#N)cc(C(=O)c3ccc(Br)cc3)n2c1=O	?	-23%	0%	i	i	24
Cc1ccc(C(=O)Nc2ccccc2)cc1S(=O)(=O)N1CCCC1	nt	nt	nt	?	15µM*	nt
c1ccc(-c2cc(-c3ccccc3)[n+](-c3ccccc3)c(-c3ccccc3)c2)cc1	21%	-1%	-4%	4.6µM*	i	29
O=C(COc1ccc(S(=O)(=O)N2CCOCC2)cc1)N1CCN(Cc2ccc3c(c2)OCO3)CC1	22%	2%	-14%	i	16µM*	3
CCCCn1c(=O)c(C(=O)NCc2ccc(Cl)cc2)c(O)c2ccccc21	?	-6%	?	i	i	-1
COCC(C)N(C(=O)CCl)c1c(C)csc1C (stereo not given)	1%	nt	-1%	nt	nt	nt
CCOC(=O)[C@]12Cc3c(cc(OC)c(OC)c3OC)[C@H]1N(C)C(=O)c1ccccc12	nt	nt	nt	?	i	nt
COc1ccc(-c2nc(CN3C(=O)CN=C(c4ccccc4)c4ccccc43)c(C)o2)cc1	nt	nt	nt	15µM*	?	nt
O=C(Nc1cccc(C(F)(F)F)c1)c1cccn(Cc2ccc3c(c2)OC(F)(F)O3)c1=O	?	-20%	-2%	i	i	-13
SMILES	MCF10A rerep	ASM inhibitor	SW480 rerep	KB-3-1 tox	KB-V1 MDR tox	Giardia killer
CN(C)C(=S)SSC(=S)N(C)C	21µM*!	0%	1.3µM*	i	i	-85*
COc1ccc(OC)c(-n2c(O)c(C=Nc3c(C)n(C)n(-c4ccccc4)c3=O)c(=O)[nH]c2=O)c1	?	-1%	?	i	i	2
CCOC(=O)[C@]12Cc3cc(Cl)ccc3[C@H]1N(C1CCCCC1)C(=O)c1ccccc12	nt	nt	nt	1.6µM*	?	nt
CC12NC(Cc3ccccc31)c1ccccc12 (stereo not given)	-1%	nt	-2%	nt	nt	nt
COc1cc2c3cc1Oc1cc(ccc1O)C[C@@H]1c4c(cc(OC)c(O)c4Oc4ccc(cc4)C[C@H]3N(C)CC2)CCN1C	18µM*!	-1%	10µM*	i	?	0
C=C1CC[C@H](O)C/C1=C/C=C1\CCC[C@]2(C)[C@@H]([C@H](C)CCCC(C)C)CC[C@@H]12	24µM*	nt	15%	nt	nt	nt
COC(=O)C1=C(c2ccccc2OCc2ccccc2)C[C@@H]2CC[C@H]1N2C(=O)NCc1ccc(C(F)(F)F)cc1	11%	-2%	12%	?	i	32
N#C/C(=C(/O)c1ccc(S(=O)(=O)N(CCCl)CCCl)cc1)c1nc2ccccc2[nH]1	10µM*	69%	?	i	i	14
Cc1cccc2sc(NC(=O)c3cccn(Cc4ccccc4)c3=O)nc12	nt	nt	nt	i	i	nt
COc1cc2c3c(c1OC)Oc1ccc(cc1)C[C@H]1c4c(cc(OC)c(OC)c4Oc4ccc(cc4)C[C@@H]3N(C)CC2)CCN1C	?	5%	2.6µM*	i	i	14
COc1cccc(Cn2c(-c3cccs3)noc2=O)c1	?	4%	-25%	i	?	-5
O=[N+]([O-])c1c(Cl)cccc1-c1c[nH]cc1Cl	?	nt	14%	nt	nt	nt
O=C1CC2OCC=C3CN4CCC56c7ccccc7N1C5[C@H]2[C@H]3C[C@H]46 (stereo not given in full) (tested in a mixture with another compound)	nt	nt	-5%	nt	nt	nt
C[C@]12CC[C@H]3[C@@H](CCC4=CC(=O)CC[C@@]43C)[C@@H]1CC[C@@H]2O	7%	-1%	-10%	10µM*	3.7µM*	20
CC(C)CCOP(=O)(c1ccc(N(C)C)cc1)C(O)c1ccccc1 (stereo not given)	-1%	0%	?	i	i	3
COc1ccc(/C=N/N=C(/N)N[N+](=O)[O-])c(OC)c1	?	-2%	3%	1.5µM*	1µM*	13
CNCCCc1ccccc1	?	6%	5%	23µM*	i	9
